Pf growth 48h: Primary qHTS for delayed death inhibitors of the malarial parasite plastid, 48 hour incubation. Potency, µM (top dose mostly 28.7 µM), most hits filed as inhibitors. AID 504832, 2011. P. falciparum luciferase growth in erythrocytes, 48 h. hit rate 5.9% among 310,000
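Luciferase-expressing parasites in RBCs, 2% Hct / 0.1% parasitemia final; RPMI 1640 + 0.5% Albumax; 37 C, 5% CO2, one generation; luminescence read-out, lower signal = inhibition.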
Sm TGR inh: qHTS Assay for the Inhibitors of Schistosoma Mansoni Peroxiredoxins; hit rate 3% among 360,000; Schistosoma mansoni thioredoxin glutathione reductase (TGR), Q962Y6; purified TGR, DTNB reduction, TNB absorbance 405 nm; Potency, µM (series often up to 114 µM), usual class: inhibitors; also: nearly all actives have a fitted effect of over 60% in size
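TGR 20 nM + NADPH 100 uM (dispensed conc.), cpd preinc 15 min RT; start with NADPH (500 uM addition) then DTNB (15 mM addition). Kinetic TNB absorbance, 405 nm filter. Four-parameter Hill fit across titration.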
NS1 function inh: qHTS Assay for Inhibitors of Influenza NS1 Protein Function; Potency, µM (highest dose often 46.1 µM); hit rate 0.4% among 270,000; calls by dose curve; also: actives are rising curves; nearly all actives have a fitted effect of over 50% in size
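Read-out: OD600 growth recovery of NS1-expressing budding yeast. Cells grown overnight at 30C in -URA glucose medium, washed, resuspended and diluted 1:100 in 2% galactose assay medium, pH 6.0. Same strain lacking NS1 served as positive control.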
CHX counter: Cycloheximide Counterscreen for Small Molecule Inhibitors of Shiga Toxin | cell reporter, cycloheximide protein synthesis inhibition counterscreen | hit rate 12% among 300,000 | max response, %; in the data active = max response mostly above about 13%, no sharp cut-off; inactive = mostly below about 14%; also: read at 38.3 µM for the half of the compounds with a filed dose
Shiga inhibitor: A qHTS for Small Molecule Inhibitors of Shiga Toxin; Vero cells, Shiga toxin protein synthesis inhibition reporter; inhibition, % at 38.7 µM; hit rate 9.2% among 290,000; AID 2315, 2010; in the data active = inhibition mostly above about 28%, no sharp cut-off; inactive = mostly below about 43%
Pf growth 96h: Primary qHTS for delayed death inhibitors of the malarial parasite plastid, 96 hour incubation | P. falciparum luciferase reporter growth, 96 h | Potency, µM (titrated, usually from 28.7 µM), usual class: inhibitors | hit rate 6.9% among 320,000 | AID 504834, 2011
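Delayed-death screen, second-generation endpoint: infected erythrocytes, 2% hematocrit, 0.05% parasitemia final; 96 hours at 37 C, 5% CO2; luciferase detection reagent; luminescence decrease equals reduced growth.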
Of the large screens only hits and unclear results are named; the others gave an inactive call. In the library only some 21% were active in any assay of this set; here they are far more common. Unless noted, calls follow the shape of the dose curve; as a rule, active = well fitted curve in the direction sought with a large enough effect; inconclusive = small, poorly fitted or top-dose-only effect, or another doubt; inactive = no such curve, though single readings can be large; an effect the other way counts as inactive or inconclusive.

Cc1cc(C)c(NC(=O)C2CCN(C(=O)N3CCOc4ccccc43)CC2)c(C)c1	none (no result: Pf growth 48h, NS1 function inh, CHX counter, Shiga inhibitor, Pf growth 96h)
COc1ccc(/C=C/C(=O)Oc2ccc(C)c(C)c2)cc1OC	Pf growth 48h inconclusive (no result: NS1 function inh)
O=c1[nH]c2ccccc2c2cn(-c3ccccc3)nc12	CHX counter 18, Shiga inhibitor 61, Pf growth 96h inconclusive
Cc1cc(C(=O)N/N=C/c2cc(Br)c(Br)o2)n[nH]1	Sm TGR inh 10µM, CHX counter 23, Shiga inhibitor 80
Cc1cccc(NC(=S)/N=C(\N)Nc2nc(C)c3cc(C)ccc3n2)c1	Pf growth 48h inconclusive, NS1 function inh inconclusive, Pf growth 96h inconclusive
Cc1ccccc1-n1ncc2c(SCC(=O)NC3CCCC3)ncnc21	Pf growth 48h inconclusive, Shiga inhibitor 70.5, Pf growth 96h inconclusive
O=S(=O)(c1ccc(Cl)cc1)N1CCN(Cc2ccc(O)c3ncccc23)CC1	Pf growth 48h 1.85µM, Sm TGR inh inconclusive, Pf growth 96h inconclusive (no result: NS1 function inh)
O=C(CNC(=O)c1ccccc1F)NCC(c1cccs1)N1CCOCC1 (centres undefined)	none (no result: NS1 function inh, CHX counter, Shiga inhibitor)
N=c1c2c(-c3ccccc3)c(-c3ccccc3)n(Cc3ccco3)c2ncn1CCCn1ccnc1	Pf growth 48h 1.85µM, Pf growth 96h inconclusive
CC(=O)c1ccc(N2CCN(CC(=O)Nc3ccc(N4CCOCC4)cc3)CC2)cc1	none (no result: NS1 function inh)
Nc1ccc(N2CCCCCC2)cc1	Pf growth 48h 0.415µM, Sm TGR inh inconclusive, Pf growth 96h inconclusive
COc1cc(N[C@@H](C)CCCN)c2ncccc2c1	Pf growth 48h 0.809µM, Pf growth 96h 0.573µM (no result: Sm TGR inh, NS1 function inh, CHX counter, Shiga inhibitor)
CCCNC(=S)N1CCN(c2nc(-c3cccc(OC)c3)cs2)CC1	Pf growth 48h inconclusive, CHX counter 13, Pf growth 96h inconclusive
c1ccc(CSC2=NNC(c3ccccn3)S2)cc1 (centres undefined)	Pf growth 48h 2.1µM, CHX counter 33, Pf growth 96h inconclusive
COC(=O)[C@@H]1CCCN1Cc1c(C(=O)N2CCOCC2)nc2c(C)cccn12	none
Cn1nnnc1SCC(=O)Nc1ccccc1C(N)=O	none
CSc1ccc(CCNC(=O)c2ccc(-n3c(C)cc4c3CCCC4)cc2)cc1	none (no result: Pf growth 48h, NS1 function inh, CHX counter, Shiga inhibitor, Pf growth 96h)
O=C(/C=C\Nc1ccc2c(c1)OCO2)c1ccc(Cl)s1	CHX counter 57.1, Shiga inhibitor 71.2 (no result: NS1 function inh)
CC(C)CCn1nc(C(=O)Nc2nc3c(s2)CCCC3)c2ccccc2c1=O	Pf growth 48h 10µM, Pf growth 96h inconclusive
Nc1nc(N)c2cc(Sc3ccc4ccccc4c3)ccc2n1	Pf growth 48h 0.0074µM, Pf growth 96h inconclusive
CSCC[C@H](NC(=O)c1ccc(NC[C@@H](N)CS)cc1-c1ccccc1)C(=O)O	none (no result: Pf growth 48h, Sm TGR inh, NS1 function inh, Pf growth 96h)
Cc1nnc(SCC(=O)N2CCc3ccccc32)s1	CHX counter 20, Shiga inhibitor active, Pf growth 96h inconclusive
CS(=O)(=O)Nc1ccc(C2=NN(C(=O)c3ccco3)C(c3ccco3)C2)cc1 (centres undefined)	Pf growth 48h inconclusive, Sm TGR inh inconclusive, Pf growth 96h inconclusive
CC(C)CC(=O)N1CC(C)N(C(=O)CC(C)C)CC1C (centres undefined)	none
NC(=O)C1CCN(C2=C(NS(=O)(=O)c3ccc(Cl)cc3)C(=O)c3ccccc3C2=O)CC1	Pf growth 48h inconclusive, Sm TGR inh 11µM
C=CCN(c1ccc(C(=O)Nc2ccc(C)c(C)c2)cc1)S(C)(=O)=O	CHX counter 19.1
